PABP1 MLLE inh = blocks PAM2 peptide binding to the PABP1 MLLE domain | GST-MLLE / FITC-PAM2 fluorescence polarization | inhibition, % at 20 µM | actives 0.36% (n = 360,000); in the data active means inhibition above about 35%, passing the limit was not always enough
SUMO HTRF inh = blocks human SUMOylation mediated by UBC9. HTRF SUMOylation assay, SAE1/SAE2 + UBC9, in vitro. P63279. actives 0.36% (n = 290,000). inhibition, % at 35 µM; in the data active means inhibition above about 50%, passing the limit was not always enough
Target sequence (P63279 whole entry, looked up): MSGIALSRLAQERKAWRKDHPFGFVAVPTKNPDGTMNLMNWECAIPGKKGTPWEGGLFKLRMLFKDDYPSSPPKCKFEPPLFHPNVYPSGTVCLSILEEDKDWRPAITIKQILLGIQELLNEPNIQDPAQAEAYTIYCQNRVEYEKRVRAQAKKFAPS
ALR inh = blocks human ALR sulfhydryl oxidase activity; AID 485317; actives 3.8% (n = 290,000); inhibition, % (concentration not given with the values); purified ALR, DTT oxidation, H2O2 HRP-luminol luminescence;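 active means mean replicate inhibition above about 79%, with every replicate also reaching it, limit read from the data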
PABP polyA inh = blocks human PABP binding to poly(A) RNA; P11940; fluorescence polarization; inhibition, % at 35 µM; actives 1% (n = 290,000);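 further: calls also rest on retests at 20 µM and on dose response follow-up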
Efflux pump inh = blocks antifungal efflux pumps in multiplex yeast assay; S. cerevisiae Candida pump triplex, Nile Red efflux; inhibition, % at 10 µM; actives 0.44% (n = 330,000);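 active means plate passing quality check with inhibition over a set limit, or well fluorescence over plate mean plus 4 SD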;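 further: Nile Red retained in pooled yeast measured as flow cytometry median fluorescence; higher means more Nile Red kept so more efflux inhibition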
eIF4H FP inh = inhibitors of RNA binding by human eIF4H; inhibition, % at 35 µM; actives 0.94% (n = 290,000); eIF4H fluorescence polarization binding assay; AID 2012; Q15056;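 further: calls also rest on retests at 20 µM and on dose response follow-up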
Numbers stand for hits. Sampled rows, rich in hits. Any-hit rate of the full collection: about 4.7%. Unless noted, how the calls were made is not given here.

Screening O=C(CSc1nc2ccccc2[nH]1)Nc1ccc2c(c1)OCCO2 returned PABP1 MLLE inh inactive, SUMO HTRF inh inactive, ALR inh 99.1, PABP polyA inh inactive, Efflux pump inh inactive and eIF4H FP inh inactive.
Screening Cc1cc(NCC2CCCO2)n2c(nc3ccccc32)c1C#N (stereo not given) returned PABP1 MLLE inh inactive, SUMO HTRF inh inactive, ALR inh inactive, PABP polyA inh 96, Efflux pump inh inactive and eIF4H FP inh 61.
`COc1cccc(CN(C)C(=O)c2ccc3nccnc3c2)c1` gave PABP1 MLLE inh inactive, SUMO HTRF inh inactive, ALR inh inactive, PABP polyA inh 90, Efflux pump inh inactive and eIF4H FP inh 88.
`N#C/C(=C\c1ccc2c(c1)OCO2)C(N)=S` gave PABP1 MLLE inh inactive, SUMO HTRF inh inactive, ALR inh inactive, PABP polyA inh inactive, Efflux pump inh inactive and eIF4H FP inh inactive.
Screening O=C(Nc1ccc(N2CCOCC2)cc1)c1csc([C@H]2C[C@H](O)[C@@H](CO)O2)n1 returned PABP1 MLLE inh inactive.
Screening CC1SC(=S)N(c2ccc(N(C)C)cc2)C1=O (stereo not given) returned PABP1 MLLE inh inactive, SUMO HTRF inh inactive, ALR inh 99, PABP polyA inh inactive, Efflux pump inh inactive and eIF4H FP inh inactive.
For COc1cc(NC(=O)c2ccccc2)c(C)cc1NC(=O)CC(CC(=O)O)c1ccccc1 (stereo not given) the results were PABP1 MLLE inh inactive, SUMO HTRF inh inactive, PABP polyA inh inactive, Efflux pump inh inactive and eIF4H FP inh inactive.
CC(C)C(NC(=O)c1ccccc1)C(=O)NC1=NCCS1 (stereo not given) was read as PABP1 MLLE inh 43.9, SUMO HTRF inh inactive, ALR inh inactive, PABP polyA inh inactive, Efflux pump inh inactive and eIF4H FP inh inactive.
CCN1C(=O)/C(=C/c2ccc(OC)c(OC)c2)N=C1SCC(=O)NCc1ccco1 was read as PABP1 MLLE inh 38, SUMO HTRF inh inactive, ALR inh inactive, PABP polyA inh inactive, Efflux pump inh inactive and eIF4H FP inh inactive.
`COc1cc(/C=C2\C(=O)ON=C2c2ccccc2)cc(Cl)c1O` gave PABP1 MLLE inh inactive, SUMO HTRF inh inactive, ALR inh 98.8, PABP polyA inh inactive, Efflux pump inh inactive and eIF4H FP inh inactive.
For Cc1ccsc1/C=C1/SC(N2CC(C)OC(C)C2)=NC1=O (stereo not given) the results were PABP1 MLLE inh inactive, SUMO HTRF inh inactive, ALR inh 99.1, PABP polyA inh inactive, Efflux pump inh inactive and eIF4H FP inh inactive.
For NCc1cc2c3c(c1)CCCN3CCC2 the results were PABP1 MLLE inh 36.5, SUMO HTRF inh inactive, ALR inh inactive, PABP polyA inh 114.6, Efflux pump inh inactive and eIF4H FP inh 92.9.
O=C1CSC(c2ccccn2)N1c1ccccc1 (stereo not given) was read as PABP1 MLLE inh inactive, SUMO HTRF inh inactive, ALR inh 99.1, PABP polyA inh inactive, Efflux pump inh inactive and eIF4H FP inh inactive.
O=C(COC(=O)/C=C/C(=O)N1CCN(c2ccccc2)CC1)NCc1ccc(F)cc1 was read as PABP1 MLLE inh inactive, SUMO HTRF inh inactive, ALR inh inactive, PABP polyA inh inactive, Efflux pump inh inactive and eIF4H FP inh inactive.
`CCSC1=C(C#N)C(c2ccc3c(c2)OCO3)C2=C(CCCC2=O)N1` (stereo not given) gave PABP1 MLLE inh inactive, SUMO HTRF inh inactive, ALR inh inactive, PABP polyA inh inactive, Efflux pump inh inactive and eIF4H FP inh inactive.
Screening Cc1nc(S/C(=C/c2ccc(OCc3ccc(C(=O)O)cc3)cc2)C(=O)O)n[nH]1 returned PABP1 MLLE inh inactive, SUMO HTRF inh 58.4, ALR inh inactive, PABP polyA inh inactive, Efflux pump inh inactive and eIF4H FP inh inactive.
For C=CCn1c(SCC(=O)Nc2ccc(F)cc2)nnc1-c1cnccn1 the results were PABP1 MLLE inh inactive, SUMO HTRF inh inactive, ALR inh inactive, PABP polyA inh inactive, Efflux pump inh inactive and eIF4H FP inh inactive.
For COc1ccc(/C=N/NC(=O)c2[nH]c3ccc(Br)cc3c2-c2ccccc2)c(C(=O)O)c1OC the results were PABP1 MLLE inh inactive, SUMO HTRF inh inactive, PABP polyA inh inactive, Efflux pump inh inactive and eIF4H FP inh inactive.
O=c1cc(/N=C/c2coc3c(ccc4ccccc43)c2=O)[nH]c(=S)[nH]1 was read as PABP1 MLLE inh inactive, SUMO HTRF inh inactive, PABP polyA inh inactive, Efflux pump inh inactive and eIF4H FP inh inactive.
Screening C=COc1ccc(N2C(=O)c3ccccc3OC2C)cc1 (stereo not given) returned PABP1 MLLE inh inactive, SUMO HTRF inh inactive, PABP polyA inh inactive, Efflux pump inh inactive and eIF4H FP inh inactive.
Screening Cn1nc(C(=O)Nc2ccccc2N2CCCC2)c2ccccc2c1=O returned PABP1 MLLE inh inactive, SUMO HTRF inh inactive, ALR inh 91.5, PABP polyA inh inactive, Efflux pump inh inactive and eIF4H FP inh inactive.
`N#Cc1ccccc1NC(=O)COC(=O)CN1C(=O)C2CCCCC2C1=O` (stereo not given) gave PABP1 MLLE inh inactive, ALR inh inactive and Efflux pump inh inactive.
